Of roughly 7,900 targets only a part is listed; those with a hit were picked by preference. About 0.6% of all pairs of compound and target were hits. Unmarked numbers belong to inactive results.
What was measured:
Experiment in all cases: log2 fold change, soluble protein after heating vs DMSO (PISA); higher = thermal stabilisation; K562 cells, 10 uM, 30 min; active = over 0.2 and 3.5 SD of the protein, either way, in both replicates (recomputed)
[1] = compound: CN1CCN(CCOc2cc(OC3CCOCC3)c3c(Nc4c(Cl)ccc5c4OCO5)ncnc3c2)CC1 [saracatinib]
Procedure, shortened: (§1)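 K562 cells at 2×10^6 cells/mL were given 10 μM compound for 30 min. Aliquots then went through 3 min of heating across 48°C-58°C, were pooled, and were extracted in PBS with 0.5% NP-40 at 4°C, and the supernatant after 21,000xg for 90 min was quantified by TMTpro 16plex LC-MS/MS with channel sums equalised. Thermal stability relative to control samples, from duplicates, is given as log2 fold change.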

[2] = compound: CN1CCN(c2nc(C3=C(c4c[nH]c5ccccc45)C(=O)NC3=O)c3ccccc3n2)CC1 [sotrastaurin]
Procedure, shortened: as §1

[3] = compound: CN1CC[C@H](c2c(O)cc(O)c3c(=O)cc(-c4ccccc4Cl)oc23)[C@H](O)C1 [alvocidib]
Procedure, shortened: as §1

[4] = compound: CN1CCc2c(c3ccccc3n2Cc2ccc(C(=O)NO)cc2)C1 [Tubastatin A]
Procedure, shortened: as §1

[5] = compound: CNC(=O)C1=CC=CC=C1NC2=NC(=NC=C2Cl)NC3=C(C=C(C=C3)N4CCOCC4)OC
Procedure, shortened: as §1

[6] = compound: CNC(=O)c1ccc(Nc2ncc(C(F)(F)F)c(NCc3nccnc3N(C)S(C)(=O)=O)n2)cc1 [defactinib]
Procedure, shortened: as §1

[7] = compound: CNCc1ccc(-c2[nH]c3cc(F)cc4c3c2CCNC4=O)cc1 [rucaparib]
Procedure, shortened: as §1

[8] = compound: CNc1nc(-c2ccc3c(N)n[nH]c3c2)cc(N2C[C@@H](C(=O)NC3CCCCC3)CC[C@H]2C)n1
Procedure, shortened: as §1

[9] = compound: COC(=O)N[C@@H](C)CNc1nccc(-c2cn(C(C)C)nc2-c2cc(Cl)cc(NS(C)(=O)=O)c2F)n1 [encorafenib]
Procedure, shortened: as §1

[10] = compound: COC(=O)[C@H](CCSC)NC(=O)C1=C(C=C(C=C1)NC[C@H](CS)N)C2=CC=CC=C2
Procedure, shortened: as §1

[11] = compound: CON(C)C(=O)N1N=C(c2cc(F)ccc2F)S[C@@]1(CCCN)c1ccccc1 [filanesib]
Procedure, shortened: as §1

[12] = compound: CO[C@H]1C[C@@H]2CC[C@@H](C)[C@@](O)(O2)C(=O)C(=O)N2CCCC[C@H]2C(=O)O[C@H]([C@H](C)C[C@@H]2CC[C@H](n3cnnn3)[C@H](OC)C2)CC(=O)[C@H](C)/C=C(\C)[C@@H](O)[C@@H](OC)C(=O)[C@H](C)C[C@H](C)/C=C/C=C/C=C/1C [zotarolimus]
Procedure, shortened: as §1

[13] = compound: COc1cc(C(=O)O)ccc1NC(=O)[C@@H]1N[C@@H](CC(C)(C)C)[C@](C#N)(c2ccc(Cl)cc2F)[C@H]1c1cccc(Cl)c1F [idasanutlin]
Procedure, shortened: as §1

[14] = compound: COc1cc(Nc2ncc3c(n2)-c2ccc(Cl)cc2C(c2c(F)cccc2OC)=NC3)ccc1C(=O)O [alisertib]
Procedure, shortened: as §1

[15] = compound: COc1cc2nc(-c3cc(F)ccc3O)nc(N[C@@H]3CNC[C@H]3C(C)(C)O)c2cc1OC
Procedure, shortened: as §1

[16] = compound: COc1cc2ncnc(Nc3ccc(F)c(Cl)c3)c2cc1OCCCN1CCOCC1 [gefitinib]
Procedure, shortened: as §1

[17] = compound: COc1cccc2cc(-c3nc([C@H]4CC[C@H](C(=O)O)CC4)n4ncnc(N)c34)[nH]c12
Procedure, shortened: as §1

[18] = compound: CS(=O)(=O)CCNCc1ccc(-c2ccc3ncnc(Nc4ccc(OCc5cccc(F)c5)c(Cl)c4)c3c2)o1 [lapatinib]
Procedure, shortened: as §1

[19] = compound: CS(=O)(=O)N1CCN(Cc2cc3nc(-c4cccc5[nH]ncc45)nc(N4CCOCC4)c3s2)CC1 [pictilisib]
Procedure, shortened: as §1

[20] = compound: COC1=CC=C(C=C1)CN2C=CC3=C2C=C(C=C3)C(=O)NO
Procedure, shortened: as §1

Chain of UniProt Q9Y3L5 (Q9Y3L5 whole entry, looked up): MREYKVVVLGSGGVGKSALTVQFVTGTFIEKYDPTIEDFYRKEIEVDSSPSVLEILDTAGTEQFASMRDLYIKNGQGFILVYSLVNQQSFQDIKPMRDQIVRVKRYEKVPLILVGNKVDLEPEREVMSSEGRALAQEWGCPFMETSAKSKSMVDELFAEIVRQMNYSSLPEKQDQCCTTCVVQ
Chain of UniProt Q9H2X9 (Q9H2X9 whole entry, looked up): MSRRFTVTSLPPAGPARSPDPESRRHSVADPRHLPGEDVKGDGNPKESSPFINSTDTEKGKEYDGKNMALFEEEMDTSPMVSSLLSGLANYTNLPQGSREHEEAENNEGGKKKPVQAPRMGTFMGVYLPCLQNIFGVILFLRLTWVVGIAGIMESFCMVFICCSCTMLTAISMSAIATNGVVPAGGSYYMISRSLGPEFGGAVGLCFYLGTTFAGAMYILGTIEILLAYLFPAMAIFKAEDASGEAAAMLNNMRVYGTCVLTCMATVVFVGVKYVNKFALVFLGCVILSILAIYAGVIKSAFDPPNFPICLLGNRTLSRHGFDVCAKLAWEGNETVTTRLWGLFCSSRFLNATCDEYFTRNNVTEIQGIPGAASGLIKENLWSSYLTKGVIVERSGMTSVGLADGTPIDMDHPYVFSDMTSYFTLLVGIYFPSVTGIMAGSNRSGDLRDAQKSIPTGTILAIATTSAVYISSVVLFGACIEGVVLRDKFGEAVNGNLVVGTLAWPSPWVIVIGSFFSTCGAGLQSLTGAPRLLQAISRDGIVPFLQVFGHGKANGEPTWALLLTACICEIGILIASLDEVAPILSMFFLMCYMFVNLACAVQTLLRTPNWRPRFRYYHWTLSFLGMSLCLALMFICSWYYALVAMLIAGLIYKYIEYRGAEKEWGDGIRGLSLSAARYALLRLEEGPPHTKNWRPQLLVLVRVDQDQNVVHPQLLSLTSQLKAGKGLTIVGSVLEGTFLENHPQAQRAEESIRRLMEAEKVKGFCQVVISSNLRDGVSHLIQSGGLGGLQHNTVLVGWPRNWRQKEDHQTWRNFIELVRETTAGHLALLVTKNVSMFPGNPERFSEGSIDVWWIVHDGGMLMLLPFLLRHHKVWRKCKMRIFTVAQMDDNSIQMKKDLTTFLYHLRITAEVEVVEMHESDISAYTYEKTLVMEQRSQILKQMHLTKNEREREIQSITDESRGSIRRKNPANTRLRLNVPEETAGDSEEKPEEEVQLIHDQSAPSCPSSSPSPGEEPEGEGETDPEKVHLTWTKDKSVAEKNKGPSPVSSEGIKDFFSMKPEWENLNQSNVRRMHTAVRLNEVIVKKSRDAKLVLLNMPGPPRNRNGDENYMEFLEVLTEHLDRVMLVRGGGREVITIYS
Chain of UniProt P60602 (P60602 whole entry, looked up): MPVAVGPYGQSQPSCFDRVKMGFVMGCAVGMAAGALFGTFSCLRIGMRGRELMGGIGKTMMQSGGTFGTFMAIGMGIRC
Chain of UniProt Q96EU6 (Q96EU6 whole entry, looked up): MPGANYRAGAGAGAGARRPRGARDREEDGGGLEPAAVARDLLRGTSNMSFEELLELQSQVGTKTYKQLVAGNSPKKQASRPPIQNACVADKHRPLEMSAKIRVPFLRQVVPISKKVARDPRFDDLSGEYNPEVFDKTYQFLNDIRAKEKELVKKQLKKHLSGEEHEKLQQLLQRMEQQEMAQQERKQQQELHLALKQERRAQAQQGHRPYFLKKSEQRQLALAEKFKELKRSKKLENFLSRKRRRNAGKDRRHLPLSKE
Chain of UniProt Q8TDY2 (Q8TDY2 whole entry, looked up): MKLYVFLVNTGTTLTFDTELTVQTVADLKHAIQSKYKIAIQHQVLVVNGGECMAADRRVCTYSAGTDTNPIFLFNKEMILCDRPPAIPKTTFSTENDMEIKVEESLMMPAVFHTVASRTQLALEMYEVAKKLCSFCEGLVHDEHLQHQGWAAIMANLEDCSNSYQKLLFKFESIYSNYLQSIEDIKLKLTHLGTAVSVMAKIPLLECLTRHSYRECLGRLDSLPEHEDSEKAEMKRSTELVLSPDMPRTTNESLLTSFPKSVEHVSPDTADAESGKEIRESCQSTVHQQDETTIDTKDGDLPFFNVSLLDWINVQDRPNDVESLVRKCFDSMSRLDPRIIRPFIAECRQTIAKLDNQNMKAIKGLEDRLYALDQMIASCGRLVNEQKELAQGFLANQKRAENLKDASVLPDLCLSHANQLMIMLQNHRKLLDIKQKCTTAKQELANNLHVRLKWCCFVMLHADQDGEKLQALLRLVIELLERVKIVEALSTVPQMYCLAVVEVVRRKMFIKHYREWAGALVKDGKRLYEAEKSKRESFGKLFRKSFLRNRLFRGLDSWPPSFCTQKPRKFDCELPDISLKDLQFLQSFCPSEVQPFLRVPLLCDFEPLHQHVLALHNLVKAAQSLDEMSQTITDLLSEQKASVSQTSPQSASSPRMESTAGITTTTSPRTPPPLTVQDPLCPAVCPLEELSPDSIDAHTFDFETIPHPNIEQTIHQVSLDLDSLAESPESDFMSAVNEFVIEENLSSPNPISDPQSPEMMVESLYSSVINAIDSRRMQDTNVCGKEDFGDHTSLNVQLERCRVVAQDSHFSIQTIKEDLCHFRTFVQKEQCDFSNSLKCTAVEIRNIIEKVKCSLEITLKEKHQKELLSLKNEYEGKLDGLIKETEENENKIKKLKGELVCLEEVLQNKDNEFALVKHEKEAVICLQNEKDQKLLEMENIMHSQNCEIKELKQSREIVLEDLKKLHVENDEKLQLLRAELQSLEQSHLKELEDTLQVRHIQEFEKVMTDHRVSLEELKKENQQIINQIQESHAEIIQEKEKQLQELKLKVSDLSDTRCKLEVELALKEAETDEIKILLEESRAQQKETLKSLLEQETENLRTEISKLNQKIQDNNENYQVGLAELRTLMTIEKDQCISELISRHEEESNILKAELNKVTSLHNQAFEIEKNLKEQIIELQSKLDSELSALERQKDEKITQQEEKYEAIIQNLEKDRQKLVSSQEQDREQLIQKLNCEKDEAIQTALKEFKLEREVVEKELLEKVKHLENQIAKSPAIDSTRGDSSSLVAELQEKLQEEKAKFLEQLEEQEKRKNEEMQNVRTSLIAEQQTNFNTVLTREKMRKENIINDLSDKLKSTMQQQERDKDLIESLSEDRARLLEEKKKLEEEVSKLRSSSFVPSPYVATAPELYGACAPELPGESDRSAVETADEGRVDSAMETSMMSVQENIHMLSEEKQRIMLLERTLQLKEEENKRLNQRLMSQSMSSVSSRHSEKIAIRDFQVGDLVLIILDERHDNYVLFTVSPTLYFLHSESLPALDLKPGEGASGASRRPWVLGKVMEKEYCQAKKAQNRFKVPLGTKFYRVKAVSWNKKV
Chain of UniProt Q8NEM2 (Q8NEM2 whole entry, looked up): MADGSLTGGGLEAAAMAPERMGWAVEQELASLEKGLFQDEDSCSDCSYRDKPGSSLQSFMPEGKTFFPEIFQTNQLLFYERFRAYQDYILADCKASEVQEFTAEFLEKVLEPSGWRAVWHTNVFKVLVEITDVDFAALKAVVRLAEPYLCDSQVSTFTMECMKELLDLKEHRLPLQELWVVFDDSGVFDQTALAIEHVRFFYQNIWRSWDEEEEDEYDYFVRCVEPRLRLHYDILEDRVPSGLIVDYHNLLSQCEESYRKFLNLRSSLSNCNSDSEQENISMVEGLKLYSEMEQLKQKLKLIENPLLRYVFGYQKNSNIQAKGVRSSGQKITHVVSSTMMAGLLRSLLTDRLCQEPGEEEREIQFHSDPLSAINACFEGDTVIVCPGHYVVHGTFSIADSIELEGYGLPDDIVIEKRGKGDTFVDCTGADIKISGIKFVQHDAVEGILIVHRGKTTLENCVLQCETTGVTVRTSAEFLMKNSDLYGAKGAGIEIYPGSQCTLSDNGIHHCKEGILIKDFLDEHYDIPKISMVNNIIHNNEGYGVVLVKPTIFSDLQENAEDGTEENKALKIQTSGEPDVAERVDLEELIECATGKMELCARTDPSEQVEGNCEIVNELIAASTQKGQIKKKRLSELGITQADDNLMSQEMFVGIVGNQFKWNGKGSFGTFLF
Chain of UniProt Q9NTJ5 (Q9NTJ5 whole entry, looked up): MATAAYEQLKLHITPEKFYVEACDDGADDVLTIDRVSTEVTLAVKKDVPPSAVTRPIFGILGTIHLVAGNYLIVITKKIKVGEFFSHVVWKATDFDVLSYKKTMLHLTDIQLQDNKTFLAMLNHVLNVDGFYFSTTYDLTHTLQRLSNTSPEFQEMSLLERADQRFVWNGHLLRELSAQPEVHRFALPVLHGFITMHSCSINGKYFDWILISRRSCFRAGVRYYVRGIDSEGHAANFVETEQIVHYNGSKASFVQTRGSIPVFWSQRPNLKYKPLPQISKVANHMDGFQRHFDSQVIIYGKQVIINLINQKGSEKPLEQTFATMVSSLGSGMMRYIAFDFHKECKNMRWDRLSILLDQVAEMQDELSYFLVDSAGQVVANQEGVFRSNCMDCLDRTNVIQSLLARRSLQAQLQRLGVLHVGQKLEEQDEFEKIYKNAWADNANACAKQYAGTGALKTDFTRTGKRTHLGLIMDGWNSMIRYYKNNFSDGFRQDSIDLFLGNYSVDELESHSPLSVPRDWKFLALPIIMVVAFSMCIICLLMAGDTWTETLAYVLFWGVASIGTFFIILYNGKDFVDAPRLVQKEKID

| Target | log2 fold change [1] | log2 fold change [2] | log2 fold change [3] | log2 fold change [4] | log2 fold change [5] | log2 fold change [6] | log2 fold change [7] | log2 fold change [8] | log2 fold change [9] | log2 fold change [10] | log2 fold change [11] | log2 fold change [12] | log2 fold change [13] | log2 fold change [14] | log2 fold change [15] | log2 fold change [16] | log2 fold change [17] | log2 fold change [18] | log2 fold change [19] | log2 fold change [20] |
| --- | --- | --- | --- | --- | --- | --- | --- | --- | --- | --- | --- | --- | --- | --- | --- | --- | --- | --- | --- | --- |
| RRP36 (UniProt Q96EU6) | -0.021 | -0.067 | 0.211 | 0.17 | 0.073 | 0.351 | 0.057 | 0.007 | 0.092 | 0.05 | 0.372 | -0.054 | 0.203 | -0.217 | 0.01 | -0.042 | -0.268 | 0.088 | -0.181 |  |
| ROMO1 (UniProt P60602) | 0.022 | -0.091 | 0.023 | 0.048 | 0.013 |  | -0.038 | -0.012 | 0.026 |  | -0.024 | -0.069 | 0.044 | 0.005 | -0.024 | 0.034 | 0.033 | -0.079 | 0.035 |  |
| SACM1L (UniProt Q9NTJ5) | 0.004 | 0.003 | -0.098 | -0.026 | 0.042 | -0.08 | -0.062 | 0.007 | 0.034 | -0.046 | -0.081 | 0.029 | -0.027 | -0.05 | -0.039 | 0.086 | 0.023 | 0.028 | -0.038 | 0.044 |
| SLC12A5 (UniProt Q9H2X9) | -0.152 | 0.053 | -0.067 | -0.072 | -0.007 | 0.08 | -0.138 | 0.148 | 0.044 | 0.075 | -0.071 | -0.076 | 0.017 | 0.299 | -0.097 |  | 0.124 | 0.085 |  | 0.323 |
| RB1CC1 (UniProt Q8TDY2) | -0.065 | -0.108 | -0.025 | 0.117 | -0.051 | -0.042 | 0.09 | 0.049 | -0.104 | -0.025 | -0.079 | 0.014 | -0.002 | -0.112 | 0.182 | -0.042 | -0.049 | 0.181 | 0.083 | 0.435 (active) |
| RAD50, A0A494C0Y7 | -0.101 | 0.048 | -0.026 | -0.079 |  | -0.146 | -0.206 | 0.198 | 0.15 | -0.055 | 0.001 | -0.021 | -0.05 | 0.127 | -0.077 |  | 0.035 | -0.142 | 0.085 | -0.054 |
| RAP2C (UniProt Q9Y3L5) | 0.04 | 0.026 | -0.009 | -0.014 | -0.058 | -0.044 | -0.003 | -0.054 | -0.041 | 0.01 | -0.011 | -0.031 | 0.008 | -0.073 | 0.016 | -0.01 | 0.031 | 0.1 | -0.799 (active) |  |
| SHCBP1 (UniProt Q8NEM2) | -0.044 | 0.017 | -0.07 | 0.174 | -0.061 | -0.194 | -0.104 | -0.081 | 0.149 | -0.018 | 0.059 | 0.103 | -0.023 | 0.134 | 0.102 | 0 | -0.056 | -0.13 | -0.057 | -0.014 |

Source: the supplement of paper PMC10849652
